# According to article PMC5540273 (PLoS ONE, 2017):
# What was measured:
# Settings in all cases: concentration: 1 μM,replicates: in singlicate; n = 1
# DYRK1B = system: DYRK1B
# DYRK2 = system: DYRK2
# EGFR = system: EGFR
# EIF2AK1 = system: EIF2AK1
# EPHA1 = system: EPHA1
# EPHA2 = system: EPHA2
# EPHA3 = system: EPHA3
# EPHA4 = system: EPHA4
# EPHA5 = system: EPHA5
# EPHA6 = system: EPHA6
# EPHA7 = system: EPHA7
# EPHA8 = system: EPHA8
# EPHB1 = system: EPHB1
# EPHB2 = system: EPHB2
# EPHB3 = system: EPHB3
# EPHB4 = system: EPHB4
# EPHB6 = system: EPHB6
# ERBB2 = system: ERBB2
# ERBB3 = system: ERBB3
# ERBB4 = system: ERBB4
# 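Further: KINOMEscan kinase panel screen.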
Structure (SMILES),%Inh (DYRK1B) [%],%Inh (DYRK2) [%],%Inh (EGFR) [%],%Inh (EIF2AK1) [%],%Inh (EPHA1) [%],%Inh (EPHA2) [%],%Inh (EPHA3) [%],%Inh (EPHA4) [%],%Inh (EPHA5) [%],%Inh (EPHA6) [%],%Inh (EPHA7) [%],%Inh (EPHA8) [%],%Inh (EPHB1) [%],%Inh (EPHB2) [%],%Inh (EPHB3) [%],%Inh (EPHB4) [%],%Inh (EPHB6) [%],%Inh (ERBB2) [%],%Inh (ERBB3) [%],%Inh (ERBB4) [%]
COc1ccc(C[C@@H](CN)NC(=O)c2cc(Br)c(-c3ccnc4[nH]ccc34)s2)cc1.Cl.Cl [GSK1389063],91.3,69,37,7,52,17,44,25,0,33,12,59,19,1,31,32,35,25,0,38
Cl.Oc1cc(-c2nc(-c3ccccc3)[nH]c2-c2ccncc2)ccc1Cl [SB-386023],0,5,20,0,59,0,5,0,23,36,9,14,0,0,22,30,14,0,0,23
C[C@@H](Oc1cc(-c2cnn(C3CCNCC3)c2)cnc1N)c1c(Cl)ccc(F)c1Cl,0,30,0,14,93.5,82,37,49,51,90.2,,54,68,,16,52,99.6,7,0,0
CN(C)CCOc1ccc(-c2cc(-c3c[nH]nc3-c3ccccn3)ccn2)cc1 [GW835314],22,17,28,93.7,18,10,18,90,5,84,8,14,2,11,59,8,8,0,43,0
Cc1occc1-c1nc(N)c(OC[C@@H](N)Cc2c[nH]c3ccccc23)cc1-c1cc2c(C)n[nH]c2cn1 [GSK1660450],91.6,92.1,97.2,12,16,13,30,14,0,32,3,24,24,0,23,11,0,79,0,56
O=C(NCCNc1ccnc(NCc2ccc(F)cc2)n1)c1cc2ccccc2s1 [GSK1379944],0,0,23,0,10,17,0,22,0,19,12,34,6,80,27,16,18,13,0,0
CCN(CC)CCCCNc1ncc2cc(-c3c(Cl)cccc3Cl)c(NC(=O)NC(C)(C)C)nc2n1,1,0,,46,99.6,99.6,99.4,91.5,95.9,95.6,0,99.9,99.9,93,26,92.6,98.9,35,68,38
Cl.Cl.NC[C@H](Cc1ccc(C(F)(F)F)cc1)NC(=O)c1cc(Br)c(-c2ccnc3[nH]ccc23)s1 [GSK1487252],41,33,30,0,26,14,0,19,0,29,10,47,12,10,20,14,12,9,0,41
Cc1cc2cn[nH]c2cc1-c1cccc2c(N)c(C(N)=O)nnc12,0,23,56,26,17,0,0,8,89,0,19,11,15,0,0,0,64,14,30,87
O=C(NCCCN1CCOC1=O)c1cnc(NCc2cc(Cl)ccc2Cl)nc1NC1CCCC1,21,0,0,0,12,25,0,14,17,28,2,4,8,12,24,16,19,46,0,9
CN(C)CC(O)COc1ccc(Nc2nccc(-c3cnn4nc(N5CCOCC5)ccc34)n2)cc1 (stereo not shown) [GW767488],69,87,17,42,34,0,9,8,9,0,9,0,9,0,0,95.4,73,5,40,33
Cc1cc(C(=O)Nc2ccc(Oc3ccc4nc(NC(=O)C5CC5)cn4n3)cc2)nn1-c1ccccc1,0,0,0,0,45,29,0,48,6,46,0,37,18,30,19,37,89,19,87,19
Cc1ccc2c(-c3ccncc3)c(-c3ccc(F)cc3)nn2c1.Cl [GW461484],4,9,43,0,10,8,13,0,0,5,7,15,0,0,5,0,27,21,0,3
CNC(=O)c1ccccc1Sc1ccc2c(/C=C/c3ccccn3)n[nH]c2c1,0,0,,6,12,9,0,0,0,0,0,0,0,0,0,0,80,22,1,6
CCN(CC)CCOc1ccc(Nc2ncc3cc(-c4c(Cl)cccc4Cl)c(=O)n(C)c3n2)cc1 [SB-601273],14,11,,96.9,100,100,96.6,100,99.8,97.9,11,99.6,99.8,100,99.9,100,98.9,92.8,99.4,82
C[C@@H]1CCN(C(=O)CC#N)C[C@@H]1N(C)c1ncnc2[nH]ccc12,0,0,,6,6,0,0,0,0,0,21,10,0,0,0,0,10,0,0,15
CC(C)Nc1cc(-c2ccc3c(N)n[nH]c3c2)nc(N)n1 [GSK2221681],14,87,58,0,0,0,0,0,0,0,12,18,0,0,0,0,0,8,0,0
CCn1c(-c2nonc2N)nc2c(C#CC(C)(C)O)nc(OCCN)cc21.Cl.Cl [GSK902056],4,0,24,8,19,19,21,15,0,11,0,2,3,1,11,20,0,11,0,20
Cc1n[nH]c2ccc(-c3cc(OC[C@@H](N)Cc4ccccc4)cnc3-c3ccoc3)cc12.O=C(O)C(F)(F)F.O=C(O)C(F)(F)F [GSK507358],49,40,87,0,5,0,43,0,0,4,10,21,0,0,14,8,8,77,0,64
Cl.Cl.NC[C@H](CC1CCCCC1)NC(=O)c1cc(Br)c(-c2ccnc3[nH]ccc23)s1 [GSK1581427],71,67,23,0,42,12,0,13,0,25,14,52,17,0,5,10,10,1,0,22
Nc1nc(Nc2ccccc2)cc(-c2ccc3c(N)n[nH]c3c2)n1 [GSK2225749],19,88,16,0,0,32,0,0,0,0,0,0,4,0,0,0,0,32,0,0
NC(=O)c1cc(-c2ccccc2)cc2c(C3CCNCC3)c[nH]c12 [GSK301362],45,23,25,0,18,10,0,6,0,3,20,23,26,29,15,1,16,16,0,9
Cc1ccc(-n2nc(C(C)(C)C)cc2NC(=O)Nc2ccc(OCCN3CCOCC3)c3ccccc23)cc1 [GW839464],100,14,33,0,52,,,6,0,23,72,86,,37,7,31,0,24,26,0
CC(C)N1C(=O)Cc2cc(Nc3ncc(C(F)(F)F)c(NCc4cccc(S(C)(=O)=O)c4)n3)ccc21,38,19,0,0,4,0,9,1,3,3,12,5,16,3,0,0,49,15,13,0
C[C@H]1Oc2cc(cnc2N)-c2c(nn(C)c2C#N)CN(C)C(=O)c2ccc(F)cc21,6,0,9,0,53,48,0,1,24,33,35,2,27,30,2,35,82,28,0,0
C=CC(=O)Nc1cc2c(Nc3ccc(F)c(Cl)c3)ncnc2cc1OCCCN1CCOCC1 [GW781483],23,17,,11,25,0,13,5,7,,8,33,9,,0,24,52,,83,
Cl.Cl.Nc1nc(-c2ccc3c(N)n[nH]c3c2)cc(N2CCCC(NC(=O)c3ccccc3)C2)n1 (stereo not shown) [GSK2286775],18,80,28,0,13,0,0,15,0,6,11,16,27,10,11,3,26,0,0,33
